{"source": "PubChem BioAssay (NCATS)", "note": "Inconclusive results are not listed. Where a call stands in place of a potency, no number is given. Activity calls are given as the source filed them. Calls come from the whole dose curve; tested in HEK293 reporter line.", "data": [{"assay": "qHTS for Inhibitors of the Functional Ribonucleoprotein Complex (vRNP) of Lassa (LASV) Arenavirus: LASV Primary Screen - GLuc reporter signal (AID 1347082); note: nearly all actives have a fitted effect of over 60% in size", "conditions": "LASV minigenome vRNP, Gaussia luciferase reporter; series mostly up to 57.5 µM", "values": [{"smiles": "CCCCCC(O)c1cccc(OCc2ccc3ccccc3n2)c1", "note": "(stereo unspecified)", "Potency": "inactive"}, {"smiles": "Nc1ncnc2c1nc(Br)n2C1OC2COP(=O)(O)O[C@@H]2C1O", "note": "(stereo partly specified)", "Potency": "inactive"}, {"smiles": "COc1ccc(NC(=O)/C=C/c2ccc(Cl)cc2)cc1", "Potency": "inactive"}, {"smiles": "CC(C)(C)NC(=O)Nc1cccc(Nc2ncc(F)c(NC(C)(C)CO)n2)c1", "Potency": "inactive"}, {"smiles": "COc1ccc(CN2CCc3cc(OC)c(OC)cc3C2)cc1O", "Potency": "inactive"}, {"smiles": "CC(=O)O[C@@]12CO[C@@H]1C[C@H](O)[C@@]1(C)C(=O)[C@H](O)C3=C(C)[C@@H](OC(=O)[C@H](O)[C@@H](NC(=O)c4ccccc4)c4ccccc4)C[C@@](O)([C@@H](OC(=O)c4ccccc4)C12)C3(C)C", "note": "(stereo partly specified)", "Potency": "inactive"}, {"smiles": "O=C(Nc1ccccc1)c1cc([N+](=O)[O-])ccc1Cl", "Potency": "inactive"}, {"smiles": "Nc1nc(Cl)nc2c1ncn2[C@@H]1O[C@H](COP(=O)(O)OP(=O)(O)OP(=O)(O)O)[C@@H](O)[C@H]1O", "Potency": "inactive"}, {"smiles": "CN1CCc2c(n(Cc3ccc(C(=O)NO)cc3)c3ccccc23)C1", "Potency": "inactive"}, {"smiles": "NC(=Nc1ccccc1)NC(=O)c1nc(Cl)c(N)nc1N", "Potency": "inactive"}, {"smiles": "Cc1ccc(S(=O)(=O)N[C@@H](Cc2ccccc2)C(=O)CCl)cc1", "Potency": "inactive"}, {"smiles": "C[C@H](NC(=O)c1sccc1OCc1ccc(Cl)cc1)c1ccccc1", "Potency": "inactive"}, {"smiles": "CC(N)(Cc1ccc(O)c(O)c1)C(=O)O", "note": "(stereo unspecified)", "Potency": "inactive"}, {"smiles": "NC(=O)c1cccc2[nH]c(-c3ccc([C@H]4CCCN4)cc3F)nc12", "Potency": "inactive"}, {"smiles": "Nc1ncnc2c1c(-c1cccc(OCc3ccccc3)c1)cn2C1CC(CN2CCCC2)C1", "note": "(stereo unspecified)", "Potency": "inactive"}, {"smiles": "N#CC(c1ccnc(NCCc2cccnc2)n1)c1nc2ccccc2s1", "note": "(stereo unspecified)", "Potency": "inactive"}]}]}
